# Compound activity: PubChem BioAssay, National Center for Advancing Translational Sciences (NCATS)
# Shown are actives, neighbours in structure and some others; about 9.2% of the full set was active somewhere.
# FLuc modulator = qHTS profiling assay for firefly luciferase inhibitor/activator using purifed enzyme and Km concentrations of substrates (counterscreen for miR-21 project); AID 588342, 2011; 360,000 tested, 6.9% active; Potency, µM (doses to about 57.5 µM), hits mostly inhibitors; purified FLuc, Km substrates, luminescence inhibition; Luciferin 4-monooxygenase (Photinus pyralis), P08659; also: nearly all actives have a fitted effect of over 55% in size
# Target sequence (P08659 whole entry, looked up): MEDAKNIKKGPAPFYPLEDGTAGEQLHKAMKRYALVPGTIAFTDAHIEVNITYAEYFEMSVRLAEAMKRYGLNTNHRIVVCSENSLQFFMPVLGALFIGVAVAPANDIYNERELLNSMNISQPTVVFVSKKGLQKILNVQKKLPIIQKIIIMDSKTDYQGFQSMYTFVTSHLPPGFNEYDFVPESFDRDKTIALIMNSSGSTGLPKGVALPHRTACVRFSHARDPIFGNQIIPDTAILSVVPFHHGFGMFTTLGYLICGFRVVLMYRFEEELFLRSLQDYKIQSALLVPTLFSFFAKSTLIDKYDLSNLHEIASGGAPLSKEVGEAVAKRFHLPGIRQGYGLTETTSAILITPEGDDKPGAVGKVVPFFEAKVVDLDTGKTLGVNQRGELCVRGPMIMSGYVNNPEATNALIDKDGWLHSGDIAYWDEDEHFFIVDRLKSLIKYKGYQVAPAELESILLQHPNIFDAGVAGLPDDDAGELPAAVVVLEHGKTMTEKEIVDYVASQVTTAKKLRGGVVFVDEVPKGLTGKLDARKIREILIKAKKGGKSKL
#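 Biochemical qHTS of compounds, final roughly 60 µM downward over six points, against 10 nM purified firefly luciferase using Km concentrations of substrates (10 uM D-luciferin, 10 uM ATP) in Tris acetate pH 7.5 buffer; luminescence output.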
# ELG1 genotox = qHTS screen for small molecules that induce genotoxicity in human embryonic kidney (HEK293T) cells expressing luciferase-tagged ELG1; HEK293T ELG1-luciferase reporter, luminescence, 16 h; Potency, µM (top dose mostly 46 µM), actives largely listed as activators; 330,000 tested, 1.3% active; also: nearly all actives have a fitted effect of over 60% in size
#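 DMSO vehicle served as control against compound-treated ELG1-luciferase HEK293T cells; exposure lasted 16 hr at 37 °C and 5% CO2, followed by ONE-Glo luminescence detection after 30 min.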
# Rab9 promoter act = qHTS Assay for Rab9 Promoter Activators. Huh7 Rab9 promoter-luciferase reporter, luminescence, 24 h. Potency, µM (highest dose often 9.22 µM), actives largely listed as activators. 320,000 tested, 2.8% active; also: nearly all actives have a fitted effect of over 60% in size
#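 Huh7 reporter line, Rab9 promoter upstream of luciferase. Compound exposure 24 h at 37 °C in reduced-serum medium with 10% FBS. Read-out: luminescence.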
# ELG1 repair inh = qHTS screen for small molecules that inhibit ELG1-dependent DNA repair in human embryonic kidney (HEK293T) cells expressing luciferase-tagged ELG1; HEK293T ELG1-luciferase reporter, luminescence, 16 h; DNA damage induced by 5-fluorouridine; 330,000 tested, 2.3% active; Potency, µM (series often up to 46.1 µM), hits mostly inhibitors; also: nearly all actives have a fitted effect of over 55% in size
#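 Quantitative HTS, concentration-response format. 2,000 cells/well co-treated with 5-fluorouridine and compound, 16 hr in 5% CO2 at 37 °C; ONE-Glo luminescence read after 30 min.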
# NPC1 prom act = qHTS Assay for NPC1 Promoter Activators. Huh7 NPC1 promoter luciferase reporter, 24 h. Potency, µM (highest dose often 9.22 µM), hits mostly activators. 320,000 tested, 2.4% active. AID 485313, 2010; also: nearly all actives have a fitted effect of over 60% in size
#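 Luminescence read-out of NPC1 promoter-driven luciferase in stably transfected Huh7 cells; compounds delivered in DMSO and left 24 h at 37C, 5% CO2, qHTS titration format.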
# SMN2 splice up = qHTS Assay for Enhancers of SMN2 Splice Variant Expression; HEK293 SMN2-luciferase splicing reporter, luminescence, 30-36 h; Potency, µM (doses to about 46.1 µM), usual class: activators; 210,000 tested, 2.8% active; also: nearly all actives have a fitted effect of over 55% in size
#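 HEK293 cells carry an SMN2 minigene-luciferase reporter in which exon 7 inclusion puts luciferase in frame. Cells were seeded at 2000 cells/well, attached for 10-12 hours, then exposed to compounds for 30-36 hours at 37C before ONE-Glo luminescence.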
# Numbers stand for hits; i = inactive; ? = inconclusive; nt = no result shown; [ ] = dose if it differs, or a comment. Calls follow the shape of the dose curve; as a rule, active = well fitted curve in the direction sought with a large enough effect; inconclusive = small, poorly fitted or top-dose-only effect, or another doubt; inactive = no such curve, though single readings can be large; an effect the other way counts as inactive or inconclusive.
SMILES,FLuc modulator,ELG1 genotox,Rab9 promoter act,ELG1 repair inh,NPC1 prom act,SMN2 splice up
CCn1cc(/C=N/O)c(C)n1,i[2.3 µM],i,i,i,i,?
O=C(O)CCn1c(=O)c2cccn2c2cccnc21,i,nt,nt,nt,nt,i
CCCC(=O)N=C1SC2CS(=O)(=O)CC2N1c1ccc(-c2nc3ccc(C)cc3s2)cc1 (stereo not given),5.4µM,21µM,4µM,?,3.5µM,nt
Cc1nn(-c2ccccc2)c2c1N(CC(=O)N1CCN(c3ccc(F)cc3)CC1)C(=O)CS2,i,nt,nt,nt,nt,nt
COC(=O)c1c(NC(=O)c2ccco2)sc2c1CC(C)(C)NC2(C)C,i,i,i,9.2µM,i,nt
CCN(CC)CCCNC(=O)c1cc(-c2ccc3c(c2)OCO3)on1,i,i,i,?,i,nt
COc1ccc(Cn2ccn(Cc3cccc(Cl)c3)c(=O)c2=O)cc1,i,nt,nt,nt,nt,nt
COc1ccc(C(=O)/C=C/Nc2ccc(S(=O)(=O)Nc3cccc(C(C)=O)c3)cc2)cc1,i,i,i,23µM,i,i
CC1=C(c2ccc(C(C)C)cc2)S(=O)(=O)N=C1N1CCC(C(=O)Nc2ccc(C)cc2)CC1,i,nt,nt,nt,nt,nt
Cc1cccc(N2CCN(C(=O)C3CCN(S(=O)(=O)c4cccc5cccnc45)CC3)CC2C)c1 (stereo not given),i,i,i,18µM,i,i
COc1ccc(OCc2cc(C(=O)NCC3CCCCO3)no2)c(Cl)c1 (stereo not given),?,?,4µM,?,?,nt
Cc1ccc(OC(=O)c2cccc(S(=O)(=O)N(C)C)c2)c(-n2nc3ccccc3n2)c1,i,4.61µM,2.82µM,?,3.55µM,?
COc1ccc(C(=O)Nc2cccc(C(=O)NCc3ccco3)c2)cc1,12µM,i,i,i,i,nt
O=C(N/N=C/c1ccc2c(c1)OCO2)c1cc(-c2ccc(F)cc2)nc2ccccc12,5.4µM,i,i,i,i,i
COc1cc(NC(=O)c2ccccc2-n2cnnn2)cc(OC)c1,i,i,i,i,i,nt
c1ccc(-c2csc(Nc3cccnc3)n2)cc1,11µM,?,2.8µM,?,?,nt
COc1ccc(-n2nnc3c(SCC(=O)c4ccccc4)ncnc32)cc1,?,i,i,i,i,i
COc1ccc(/C=C/c2nnc(NC(=O)C(C)(C)C)s2)cc1,8.5µM,i,i,i,i,nt
COc1ccc(NC(=O)Nc2ccc3c(c2)C(=O)N([C@H](C)CO)C[C@H](C)[C@@H](CN(C)C(=O)Nc2c(C)noc2C)O3)cc1,nt,i,nt,i,nt,nt
c1ccc(-c2noc(-c3ccc4c(c3)OCO4)n2)nc1,0.24µM,?,?,?,?,0.5µM
COc1ccc(-c2cc(C(=O)O)c3sc(N4CCCCC4)nc3n2)cc1OC,4.8µM,i,i,i,i,i[1.84 µM]
COc1ccc(OCc2cc(C(=O)NCCN3CCCC(O)C3)no2)c(Cl)c1 (stereo not given),?,i,i[1.84 µM],?,i,nt
Cc1ccc(NC(=O)c2ccc3c(=O)n4c(nc3c2)CCC4)cc1S(=O)(=O)N(C)C,?,i,i,i,i,nt
O=C(NN1CCCCC1)c1cccc(COc2ccc(Cl)cc2)c1,4.8µM,?,3.5µM,?,?,14µM
N#C/C(=C\c1ccc(OCc2ccc(F)cc2)cc1)C(=O)Nc1cccc(C(=O)O)c1,?,?,i,?,i,nt
O=C(C1CCN(S(=O)(=O)c2ccccc2F)CC1)N1CCc2ccccc21,i,i,i,?,i,nt
CC(=O)c1ccc(NC(=O)C2CCN(S(=O)(=O)c3ccc4c(c3)CCCN4C(=O)C3CCC3)CC2)cc1,i,nt,nt,nt,nt,nt
C/C(=N\Nc1nc(C)cc(-c2ccccc2)n1)c1ccc(F)cc1,?,i,i,i,i,nt
O=C(/C=C/c1c(F)cccc1Cl)Nc1cccnc1,3.8µM,2.3µM,4µM,?,1.6µM,nt
CCN(CC)c1ccc(Nc2cc3n(c(=O)n2)CCc2cc(OC)c(OC)cc2-3)cc1,24µM,i,i,5.2µM,i,nt
